Consider 19 compounds from PubChem BioAssay (NCI).

Assay [1] can be described thus: NCI Yeast Anticancer Drug Screen. Data for the rad50 strain (AID 155).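 Note: 0% = growth of vehicle-only cultures of the same strain.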 The note with it: S. cerevisiae rad50 strain growth inhibition; at 50.0 µM; active compounds read high. The gist of the method:
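Relative growth inhibition (compound vs vehicle) was measured in yeast with a defined repair-gene alteration.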

The nature of assay [2]: NCI Yeast Anticancer Drug Screen. Data for the mec2-1 strain (AID 157). The note with it: S. cerevisiae mec2-1 strain, at 50.0 µM, active compounds read high. The gist of the method: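 Each compound was tested on mec2-1 yeast, a strain altered in DNA damage repair or cell cycle control. Growth inhibition is reported relative to vehicle.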
Assay [3] in a line: NCI Yeast Anticancer Drug Screen. Data for the sgs1 mgt1 strain (AID 161).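 Note: 0% = growth of cultures given vehicle only.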 The note with it: S. cerevisiae sgs1 mgt1 strain, at 50.0 µM, active compounds read high. A digest of the protocol:
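Mutant yeast exposed to compound; growth scored against vehicle-only wells.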

A short description of assay [4]: NCI Yeast Anticancer Drug Screen. Data for the cln2 rad14 strain (AID 165).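 Note: 0% = growth equal to vehicle treated cultures.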 The note with it: S. cerevisiae cln2 rad14 strain, at 50.0 µM, active compounds read high. A digest of the protocol:
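Test compounds were added to cln2 rad14 yeast cultures; inhibition of growth was then determined by comparison with vehicle treatment.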

The nature of assay [5]: NCI Yeast Anticancer Drug Screen. Data for the bub3 strain (AID 167). The following applies: S. cerevisiae bub3 mutant strain, at 50.0 µM, active compounds read high. The gist of the method: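 Screening used yeast with an engineered genetic alteration affecting cell cycle control. Compound-exposed cultures were compared with vehicle cultures, and reduced growth was taken as inhibition.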

Assay [6] can be described thus: NCI Yeast Anticancer Drug Screen. Data for the mlh1 rad18 strain (AID 175). The note with it: S. cerevisiae mlh1 rad18 strain growth inhibition; at 50.0 µM; active compounds read high. The gist of the method: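 Inhibition values reflect reduced growth of mutant yeast versus vehicle-treated controls following compound exposure; the mutations affect DNA damage repair.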

About 79,000 compounds went through this panel and 15% of them were active in at least one assay; those are over-represented in the sample as a whole. A number with no mark means an inactive call. Calls of active or inactive are those of the source. Cut-off read from the data, not from the text of the source: active = growth inhibition above about 70%; inactive = the rest. *1 amine or outer side, *2 acyl side, *3 side chain or, on linkers, in order; H or OH if unused. Where a SMILES comes first, the peptide text is derived from it. Bridges are numbered along the chain shown (N, C = ends). Roman numbers before positions name the chains, in order. [ ]: non-standard residue; d: D form. Actinocin(9to1) = Cc1c2oc3c(C)ccc(C(=O)[*:1])c3nc-2c(C(=O)[*:2])c(N)c1=O; X13 = O=C1CC(C(=O)[*:2])N([*:1])C1; NMeV = CN[CH](C(=O)O)C(C)C; Sar = CNCC(=O)O

For the compound `CCC1(CC)SCc2nc3ccccc3n21`, the growth inhibition in assay [1] is 23%; in assay [2] it was 18.2%; in assay [3], 58.3%; in assay [4], 29.3%; in assay [5], 58.8%; in assay [6] it was 42.3%.

For `O=C(OCc1ccccc1)c1ccccc1-c1c2ccc(=O)cc-2oc2cc(OCc3ccccc3)ccc12`, the growth inhibition in assay [1] was 33.4%; in assay [2], 18%; in assay [3], 40.9%; in assay [4], 23.6%; in assay [5], 21.3%; in assay [6], 26.1%.

Turning to `CCO/C=C1/N=C(c2ccccc2Cl)OC1=O`, the growth inhibition was 10.2% in assay [1]; 5.25% in assay [2]; -1.05% in assay [3]; -30.1% in assay [4]; -17.1% in assay [5]; 14.3% in assay [6].

With `O=C(O)/C=C/C(=O)N(c1ccccc1)N(C(=O)/C=C/C(=O)O)c1ccccc1`, the growth inhibition in assay [1] was 5.9%; in assay [2], -9.05%; in assay [3], 5.15%; in assay [4], 5.65%; in assay [5], 5.55%; in assay [6], 17.5%.

In the case of `CC(C)=CCc1c(C)c(O)c(C)c(C)c1O`, the growth inhibition in assay [1] is 7.15%; in assay [2] it was 1.25%; in assay [3], 9.6%; in assay [4], -71.9%; in assay [5], -11.4%; in assay [6], 8.05%.

As for `COc1ccc(/C=N/NC(=O)c2ccc(N)cc2)cc1`, the growth inhibition is -1.65% in assay [1]; 3% in assay [2]; 14.4% in assay [3]; -15.9% in assay [4]; 22.4% in assay [5]; 8.75% in assay [6].

With `Cc1c2oc3c(C)ccc(C(=O)NC4C(=O)NC(C(C)C)C(=O)N5CC(=O)CC5C(=O)N(C)CC(=O)N(C)C(C(C)C)C(=O)OC4C)c3nc-2c(C(=O)NC2C(=O)NC(C(C)C)C(=O)N3CC(=O)CC3C(=O)N(C)CC(=O)N(C)C(C(C)C)C(=O)OC2C)c(N)c1=O` (centres undefined) (I: TV[X13][Sar][NMeV] / II: TV[X13][Sar][NMeV]; ester I:1-I:C, II:1-II:C; linker I:N-II:N via Actinocin(9to1); configuration not given here), the growth inhibition in assay [1] was -22.6%; in assay [2], -1.65%; in assay [3], -3.1%; in assay [4] it was 52.4%; in assay [5], -3.25%; in assay [6], -42.8%.

Take `Nc1c(S(=O)(=O)O)cc(S(=O)(=O)O)c2ccc(N=Nc3ccccc3)c(O)c12`: the growth inhibition is 7.15% in assay [1]; 0.9% in assay [2]; -10.8% in assay [3]; -3.05% in assay [4]; -8.7% in assay [5]; -15.7% in assay [6].

Regarding `CCN(CCO)CC(=O)c1cc(Cl)ccc1OC`, the growth inhibition in assay [1] is -3.85%; in assay [2], 13.6%; in assay [3] it was 16.2%; in assay [4] it was -37%; in assay [5], 6.55%; in assay [6], 19.4%.

In the case of `CCCCCCCCCCCCCCCCCCNC(=O)N1CCCCC1C` (centres undefined), the growth inhibition in assay [1] is 10.2%; in assay [2] it was -3.9%; in assay [3], -14.7%; in assay [4], -24.1%; in assay [5], -3.9%; in assay [6] it was 14.3%.

In the case of `COC(=O)c1noc2c1CSC1=C2CS(=O)(=O)c2ccccc21`, the growth inhibition in assay [1] was 16.4%; in assay [2], 22%; in assay [3], 30.4%; in assay [4], 14.8%; in assay [5], 17.2%; in assay [6], 26.6%.

For the compound `O=C1C/C(=C/c2ccccc2[N+](=O)[O-])C(=O)N1c1ccccc1`, the growth inhibition in assay [1] was 16.4%; in assay [2], 4.35%; in assay [3], 13.4%; in assay [4], -36.1%; in assay [5] it was 3.8%; in assay [6], 11.2%.

With `Cc1cc(C)c2c(-c3ccccc3)cc(=O)[nH]c2c1`, the growth inhibition is -33% in assay [1]; -16.1% in assay [2]; -29.4% in assay [3]; -3.55% in assay [4]; -33.7% in assay [5]; -51.1% in assay [6].

For the compound `O=C(c1ccc(Cl)cc1Cl)N1CCCCC1`, the growth inhibition in assay [1] was 1.45%; in assay [2] it was -6.15%; in assay [3] it was 1.75%; in assay [4], -1.25%; in assay [5], 4.9%; in assay [6], 0.15%.

As for `C=CS(=O)(=O)c1ccc(NC(=O)Nc2ccc(Cl)cc2)cc1`, the growth inhibition in assay [1] is -0.55%; in assay [2] it was 1.7%; in assay [3], -8.8%; in assay [4], 12.8%; in assay [5], 1.25%; in assay [6], 5.85%.

With `ClC1CC[N-]CC1.ClC1CC[N-]CC1.O=C(O)CC(=O)O.[Pt+2]`, the growth inhibition in assay [1] was 53.2%; in assay [2], 55.4%; in assay [3], 68.5%; in assay [4], -23.4%; in assay [5], 23.4%; in assay [6], 45.5%.

Take `O=S1(=O)OCCOS(=O)(=O)C1I`: the growth inhibition in assay [1] is -8.1%; in assay [2], -30.2%; in assay [3], -12.4%; in assay [4], 11.3%; in assay [5], -21.5%; in assay [6], -29.6%.

Turning to `N#CCc1nc(-c2cc3ccccc3oc2=O)cs1`, the growth inhibition in assay [1] was 31.4%; in assay [2] it was 16.3%; in assay [3], -12.4%; in assay [4], 3.7%; in assay [5] it was 0.75%; in assay [6] it was -57%.

As to `Cc1onc(-c2ccccc2Cl)c1-c1nc2ccccc2c(=O)o1`, the growth inhibition in assay [1] is 94.1% (active); in assay [2], 97% (active); in assay [3], 98.5% (active); in assay [4], 93.2% (active); in assay [5] it was 96.8% (active); in assay [6], 93.5% (active).
